Test results taken from PubChem BioAssay (NCATS).
Inconclusive results are not listed. Where a call stands in place of a potency, no number is given. Unmarked numbers belong to inactive results. Active and inactive are the calls of the source. Calls come from the whole dose curve; as a rule, active = well fitted curve in the direction sought with a large enough effect; inconclusive = small, poorly fitted or top-dose-only effect, or another doubt; inactive = no such curve, though single readings can be large; an effect the other way counts as inactive or inconclusive.

Legend:
Hek293T = test: Primary qHTS to identify gynecologic anti-cancer compounds using libraries of approved drugs and bioactive compounds (AID 1345084); settings: Gynecologic cancer cell panel viability, ATPlite luminescence, 48 h, control line for the selectivity index; series mostly up to 57.5 µM; note: nearly all actives have a fitted effect of over 55% in size
How it was run: (§1)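 Five-point cytotoxicity, 48 h drug exposure at 37 C, 5% CO2, on cells seeded 16 h beforehand. ATP content read by ATPlite luminescence.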

JEG-3 = test: as above; settings: Gynecologic cancer cell panel viability, ATPlite luminescence, 48 h; series mostly up to 57.5 µM
How it was run: as §1

OV90 = test: as above; settings: Gynecologic cancer cell panel viability, ATPlite luminescence, 48 h; series mostly up to 57.5 µM
How it was run: as §1

PA-1 = test: as above; settings: Gynecologic cancer cell panel viability, ATPlite luminescence, 48 h; series mostly up to 57.5 µM
How it was run: as §1

SKOV3 = test: as above; settings: Gynecologic cancer cell panel viability, ATPlite luminescence, 48 h; series mostly up to 57.5 µM
How it was run: as §1

Tov-21-G = test: as above; settings: Gynecologic cancer cell panel viability, ATPlite luminescence, 48 h; series mostly up to 57.5 µM
How it was run: as §1

Tov112D = test: as above; settings: Gynecologic cancer cell panel viability, ATPlite luminescence, 48 h; series mostly up to 57.5 µM
How it was run: as §1

[1] = Drug repurposing screens with cells derived from glioblastoma tumor samples (AID 1345199); settings: GBM patient neurospheres viability, ATP luminescence, 48 h; note: nearly all actives have a fitted effect of over 40% in size
How it was run: (§2)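 Primary testing used CD133+ neurospheres from four GBM patients, seven concentrations, 48 h exposure and ATP-based viability; confirmation added three slower-growing patient lines.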

astro = test: as above; settings: viability, ATP luminescence, 48 h; series mostly up to 45.9 µM
How it was run: as §2

[2] = at 45.9 µM (top of the series), tumour line B
[3] = at 45.9 µM (top of the series), tumour line D
[4] = at 46.1 µM (top of the series), tumour line C
Potency is the fitted concentration of half-maximal effect.

Structure (SMILES)	Potency (Hek293T)	Potency (JEG-3)	Potency (OV90)	Potency (PA-1)	Potency (SKOV3)	Potency (Tov-21-G)	Potency (Tov112D)	activity, negative = cell killing [1, 2]	activity, negative = cell killing [1, 3]	activity, negative = cell killing [1, 4]	Potency (astro)	Potency ([1]; tumour line A)	activity, negative = cell killing ([1]; at 46 µM (top of the series), tumour line A)
O=C(O)C1(C(=O)O)CCC1.[NH2-].[NH2-].[Pt+2]	inactive	inactive	inactive	inactive	inactive	inactive	inactive	-20.6%	-8.04%	-13.1%	inactive		
COP(=O)(OC)OC(c1ccc(Cl)cc1)P(=O)(OC)OC (configuration not stated)	inactive	inactive	inactive	inactive	inactive	inactive	inactive	-15.7%	-14.1%	-24.8%	inactive		
C=CCN1CCc2nc(N)sc2CC1	inactive	inactive	inactive	inactive	inactive	inactive	inactive	-26.9%	-19.4%	-3.6%	inactive		
C/C=C/C=N/NC(=O)c1ccncc1	inactive	inactive	inactive	inactive	inactive	inactive	inactive	-13.6%	-18.3%	-22.3%	inactive		
CC(=O)O[C@H]1C[C@@H]2CC[C@@H]3[C@H](CC[C@@]4(C)[C@H]3C[C@H]([N+]3(C)CCCCC3)[C@@H]4OC(C)=O)[C@@]2(C)C[C@@H]1N1CCCCC1	inactive	inactive	inactive	inactive	inactive	inactive	inactive	-12.1%	-1.11%	-3.89%	inactive		
CCCCN1C[C@H](O)[C@@H](O)[C@H](O)[C@H]1CO	inactive	inactive	inactive	inactive	inactive	inactive	inactive	-11.2%	-2.4%	-21.4%	inactive		
CC(C)[N+](C)(C)CC(O)COc1cccc2ccccc12 (configuration not stated)	inactive	inactive	inactive	inactive	inactive	inactive	inactive	-19.8%	-17.5%	-27.6%	inactive		
CCC(C(=O)OCCOCCN(CC)CC)c1ccccc1 (configuration not stated)	inactive	inactive	inactive	inactive	inactive	inactive	inactive			-29.9%	inactive	14.1 µM (active)	
C[C@@H](O)[C@H]1C(=O)N2C(C(=O)O)=C([C@H]3CCCO3)S[C@H]12	inactive	inactive	inactive	inactive	inactive	inactive	inactive	-7.31%	-12.1%	-5.94%	inactive		
Cn1c(=O)c2[nH]c(Br)nc2n(C)c1=O	inactive	inactive	inactive	inactive	inactive	inactive	inactive	-10.3%	-8.55%	-9.05%	inactive		
C#C[C@]1(O)CC[C@H]2[C@@H]3[C@H](C)CC4=C(CCC(=O)C4)[C@H]3CC[C@@]21C	inactive	inactive	inactive	inactive	inactive	inactive	inactive	-14.2%			inactive	31.6 µM (active)	
CC(C)CCCC(C)N (configuration not stated)	inactive	inactive	inactive	inactive	inactive	inactive		-9.11%	-4%	-27%	inactive		-26.4%
O=C(CCN1CCN2CCCC2C1)N1c2ccccc2Sc2ccc(Cl)cc21 (configuration not stated)	inactive	inactive	inactive	inactive	inactive	inactive	inactive				inactive		
Cc1cn([C@H]2C[C@H](F)[C@@H](CO)O2)c(=O)[nH]c1=O	inactive	inactive	inactive	inactive	inactive	inactive	inactive	-16.6%	-21.3%	-27%	inactive		
Cl/C(=C\n1cncn1)c1ccc(Cl)cc1Cl	inactive	inactive	inactive	inactive	inactive	inactive	inactive	-7.02%	-2.18%	-23.5%	inactive		
O=C(N/N=C/c1ccc([N+](=O)[O-])o1)c1ccc(O)cc1	25.1 µM (active)	inactive	22.4 µM (active)	20 µM (active)	14.1 µM (active)						inactive		
CCCCCCCCCCCCCCCCO	inactive	inactive	inactive	inactive	inactive	inactive	inactive	-2.36%	5.55%	3.59%	inactive		
CCCCCCCCCCC[C@@H](C[C@@H]1OC(=O)[C@H]1CCCCCC)OC(=O)[C@H](CC(C)C)NC=O	inactive	inactive	inactive	inactive	inactive	inactive	inactive		-23%		22.4 µM (active)	10 µM (active)	
